In PubChem BioAssay (Tox21):
Results filed as inconclusive are left out. A call without a number means that no potency is given here. A number with no mark means an inactive call. Calls of active or inactive are those of the source. Calls come from the whole dose curve; as a rule, active = well fitted activation curve with a large enough effect in the repeat runs; inconclusive = weak or mixed curves; inactive = flat fitted curve, though single readings scatter.

Test: A CellTox Green Cytotoxicity Assay to monitor cytotoxicity in HEK293 cells - 8 hour (AID 1224884); note: nearly all actives have a fitted effect of over 35% in size
Details: CellTox Green fluorescence; series mostly up to 76.8 µM
From the text: National Center for Advancing Translational Sciences [NCATS]
NIH Chemical Genomics Center [NCGC]
U.S. Environmental Protection Agency [EPA]
National Institutes of Environmental Health Sciences [NIEHS]
National Toxicology Program [NTP]
Cell-based models are critical for drug discovery. Determining the natural cytotoxic effects resulting from test compounds is an essential research activity. A CellTox Green Cytotoxicity Assay to monitor cytotoxicity in real time of continues cell culture during 40 hours of the compound treatment was used to screen Tox21 10K library compounds in Hek293 cells. CellTox Green Cytotoxicity Assay is a nonlytic, homogeneous, biofluorescent method to measure cytotoxicity in cell culture after experimental manipulation. The assay system uses a proprietary asymmetric cyanine dye that is excluded from viable cells but preferentially stains the dead cell's DNA. […] Viable cells produce no appreciable increases in fluorescence. Therefore, the fluorescence signal produced by the binding interaction with dead cell DNA is proportional to cytotoxicity.
The mixture of Hek293 cell suspension and reagents were dispensed at 600cells/6 ul/well in 1536-well tissue culture treated black solid bottom plates using a Multidrop dispenser. After the assay plates were incubated at a 37 C/5% CO2 incubator for 5 hours, 23 nL of compounds dissolved in DMSO, positive and negative controls was transferred to the assay plate by a pintool work station. The plates were incubated at 37 C for 40 hours. The fluorescence intensity were measured at 0h, 8h, 16h, 24h, 32h and 40h time points using ViewLux plate reader during compound treatment.

SMILES	Potency	cytotoxicity increase
COc1cc(Cl)ccc1Cl	inactive	–
CCN1CC(CCN2CCOCC2)C(c2ccccc2)(c2ccccc2)C1=O (stereo not given)	inactive	–
C[C@]12CCC(=O)C=C1CC[C@@H]1[C@@H]2CC[C@@]2(C)[C@H]1CC[C@]2(O)C(=O)CO	inactive	–
CN1CCC[C@@H]1Cc1c[nH]c2ccc(CCS(=O)(=O)c3ccccc3)cc12	inactive	–
CC(=O)Oc1cc(C(C)C)c(OCCN(C)C)cc1C	inactive	–
COc1ccccc1N1CCN(CCCNc2cc(=O)n(C)c(=O)n2C)CC1	inactive	–
O=C(Cl)c1cccc([N+](=O)[O-])c1	inactive	–
O=C(O)CN(CCN(CC(=O)O)CC(=O)O)CCN(CC(=O)O)CC(=O)O	–	18.1% [at 15.8 µM]
CCCCC(CC)COC(=O)COc1cc(Cl)c(Cl)cc1Cl (stereo not given)	inactive	–
NC(Cc1ccc(F)cc1)C(=O)O (stereo not given)	–	17.5% [at 6.97 µM]
CCN(O)CC	inactive	–
CCCCCCOc1ccc(N)cc1	inactive	–
OCC(CBr)(CBr)CBr	inactive	–
O=C1CCCCC1C1CCCCC1 (stereo not given)	inactive	–
CC1=C(O)C(=O)OC1C (stereo not given)	inactive	–
CC(C)C1=CC2=CC[C@@H]3[C@](C)(CCC[C@@]3(C)C(=O)O)[C@H]2CC1	inactive	–
CC(C)S	inactive	–
Cc1nc(N)nc(N)c1-c1ccc(Cl)c(Cl)c1	inactive	–
CC1=C(CC(=O)O)c2cc(F)ccc2/C1=C\c1ccc(S(C)(=O)=O)cc1	inactive	–
CCCCc1ccc2nc(NC(=O)OC)[nH]c2c1	inactive	–

SMILES	Potency	cytotoxicity increase
CCCOc1ccc2c(c1)CC[C@@H]1[C@@H]2CC[C@]2(C)C(OC)CC[C@@H]12 (stereo not given in full)	inactive	–
C/C(=N\O)[C@@H](C)NCC(C)(C)CN[C@H](C)/C(C)=N/O	inactive	–
CC(=O)N(CC(O)CN(C(C)=O)c1c(I)c(C(=O)NCC(O)CO)c(I)c(C(=O)NCC(O)CO)c1I)c1c(I)c(C(=O)NCC(O)CO)c(I)c(C(=O)NCC(O)CO)c1I (stereo not given)	inactive	–
O=Cc1ccc(F)c(Br)c1	inactive	–
C=CCc1cc(OC)c(O)c(C(=O)NCCO)c1	inactive	–
CN1C(=O)CC(c2ccccc2)C1=O (stereo not given)	inactive	–
O=C(O)[C@@H](O)[C@H](O)[C@H](O)[C@@H](O)C(=O)O	inactive	–
COc1cc2c(cc1N)oc1ccccc12	inactive	–
Cc1cccc(C)c1NC(=O)CN1CCCCCC1	inactive	–
CC(=O)O[C@H]1CC[C@@]2(C)C(=CC[C@@H]3[C@@H]2CC[C@]2(C)C(C(C)=O)=CC[C@@H]32)C1	inactive	–
O=C1CCN(c2ccccc2)N1	inactive	–
CN(CC1(C)CCCO1)S(=O)(=O)c1ccc(Cl)c(S(N)(=O)=O)c1 (stereo not given)	inactive	–
CC[C@H]1CC[C@H](NCc2cc3c(cc2OC)[C@H]2C[C@H]2C(=O)N3C)[C@H](c2ccccc2)N1	inactive	–
OC[C@H]1O[C@@H](O[C@H]2[C@H](O)[C@@H](O)[C@H](O)O[C@@H]2CO)[C@H](O)[C@@H](O)[C@H]1O	inactive	–
CCOc1ccc(NS(=O)(=O)c2ccc(N)cc2)nn1	inactive	–
CCCCCCCCOC(=O)CCCCCCCCC(=O)OCCCCCCCC	inactive	–
C1CCOC1	inactive	–
NC(=O)Cc1cccc(C(=O)c2ccccc2)c1N	inactive	–
CO[Si](C)(C)OC	inactive	–
CCN(CC)C(=O)N(CC)CC	inactive	–
